Measured values from the supplement of paper PMC5919970.
Structures can show the parent of a compound that is named as a salt. In all, about 2,000 compounds were measured (“fractional viability relative to vehicle”: median about 0.91, lowest 2% from about 0.045 on). Only a selection was taken, and the lowest values are over-represented in it overall.

Tested on: TYKNU
Assay: fractional viability relative to vehicle; TYKNU is a high-grade serous ovarian cancer line; higher = less growth inhibition
Details: 72 h
In short: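 TYKNU control cells or lentiCRISPRv2 knockout derivatives were seeded at 500 cells per well into drug-stamped 384-well plates holding a ~2100-compound library at 2 or 10 μM, in duplicate. Cells were grown at 37 °C in 5% CO2 in RPMI 1640 with 10% FBS, and drug treatment lasted 72 h. Viability was read by Cell Titer Glo luminescence. Duplicate treatment wells were averaged and normalised to duplicate control wells from the same plate position.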

[1] = 2uM, genotype: DNM1L knockout (sgDNM1L #1)
[2] = 2uM, genotype: sgCTRLA1 (non-targeting control)
[3] = 10uM, genotype: DNM1L knockout (sgDNM1L #1)
[4] = 10uM, genotype: sgCTRLA1 (non-targeting control)

| Structure (SMILES) | fractional viability [1] | fractional viability [2] | fractional viability [3] | fractional viability [4] |
| --- | --- | --- | --- | --- |
| COCC(=O)NC/C=C/c1ccc2ncnc(Nc3ccc(Oc4ccc(C)nc4)c(C)c3)c2c1 | 1.07 | 1.08 | 0.886 | 1.06 |
| Cc1c(Cn2c(C)nc3c(C(=O)O)cc(N4CCOCC4)cc32)cccc1C(F)(F)F | 0.754 | 0.989 | 0.83 | 0.849 |
| CC[C@@H]([C@H](C)O)n1ncn(-c2ccc(N3CCN(c4ccc(OC[C@@H]5CO[C@@](Cn6cncn6)(c6ccc(F)cc6F)C5)cc4)CC3)cc2)c1=O [Posaconazole] | 0.919 | 1.13 | 0.868 | 1.05 |
| CCC(=O)Nc1cccc(Oc2nc(Nc3ccc(N4CCN(C)CC4)cc3OC)ncc2Cl)c1 | 0.867 | 0.981 | 0.303 | 0.347 |
| C=CC(=O)Nc1cccc(Oc2nc(Nc3ccc(N4CCN(C)CC4)cc3)ncc2Cl)c1 | 0.338 | 0.355 | 0.157 | 0.146 |
| C=CC(=O)Nc1cccc(Nc2nc(Nc3ccc(N4CCN(C(C)=O)CC4)cc3OC)ncc2C(F)(F)F)c1 | 0.528 | 0.856 | 0.24 | 0.235 |
| C=CC(=O)Nc1ccc(CN2C(=O)N(c3cc(OC)cc(OC)c3)Cc3cnc(Nc4ccc(N5CCN(C)CC5)cc4)nc32)cc1 | 0.926 | 0.803 | 0.0593 | 0.0423 |
| C=CC(=O)Nc1cccc(Sc2nc(Nc3ccc(N4CCN(C)CC4)cc3)ncc2Cl)c1 | 0.965 | 0.898 | 0.0379 | 0.0337 |
| C=CC(=O)Nc1cccc(Oc2nc(Nc3ccc(N4CCN(C)CC4)cc3OC)ncc2Cl)c1 | 0.754 | 0.963 | 0.345 | 0.492 |
| C[C@@H](Nc1cc(F)cc(F)c1)c1cc(C(=O)N(C)C)cc2c(=O)cc(N3CCOCC3)oc12 | 0.647 | 0.847 | 0.701 | 0.566 |
| CN(C)C/C=C/C(=O)Nc1cc2c(Nc3ccc(F)c(Cl)c3)ncnc2cc1O[C@H]1CCOC1 [Afatinib (BIBW2992)] | 0.578 | 0.809 | 0.0953 | 0.0868 |
| CN(C)C/C=C/C(=O)Nc1cc2c(Nc3ccc(F)c(Cl)c3)ncnc2cc1O[C@H]1CCOC1 [Afatinib (BIBW2992) Dimaleate] | 0.77 | 0.984 | 0.77 | 0.767 |
| O=S(=O)(N=Cc1c(O)ccc2ccccc12)c1cccs1 | 0.71 | 0.953 | 0.696 | 0.77 |
| NC(=O)c1noc([C@H](CCCC2CCCCC2)CC(=O)NO)n1 | 0.928 | 1.03 | 0.623 | 0.827 |
| CNS(=O)(=O)Nc1nccc(Cc2c(C)c3ccc(Oc4ncccn4)cc3oc2=O)c1F | 0.326 | 0.304 | 0.239 | 0.199 |
| COc1cc2ncnc(Nc3ccc(F)c(Cl)c3)c2cc1OCCCN1CCOCC1 [Gefitinib (ZD1839)] | 1 | 1.11 | 0.492 | 0.555 |
| Cc1cc2c(F)c(Oc3ncnn4cc(OC[C@@H](C)O)c(C)c34)ccc2[nH]1 | 0.804 | 0.956 | 0.487 | 0.469 |
| COc1cc2c(Oc3ccc4[nH]c(C)cc4c3F)ncnc2cc1OCCCN1CCCC1 [Cediranib (AZD2171)] | 0.99 | 0.847 | 0.0461 | 0.0421 |
| Cc1ncc(CCCN(C)C)cc1Nc1ncc2c(n1)-c1ccc(C(F)(F)F)cc1NC(=S)C2 | 0.211 | 0.231 | 0.259 | 0.251 |

| Structure (SMILES) | fractional viability [1] | fractional viability [2] | fractional viability [3] | fractional viability [4] |
| --- | --- | --- | --- | --- |
| CC(C)(C)C[C@@H]1N[C@@H](C(=O)N[C@H]2CC[C@H](O)CC2)[C@H](c2cccc(Cl)c2F)[C@]12C(=O)Nc1cc(Cl)ccc12 | 0.274 | 0.277 | 0.259 | 0.225 |
| CCN(CC)CCN(Cc1ccc(-c2ccc(C(F)(F)F)cc2)cc1)C(=O)Cn1c(SCc2ccc(F)cc2)nc(=O)c2c1CCC2 | 0.329 | 0.569 | 0.0156 | 0.00842 |
| CC(C)(C)C(=O)Nc1ccc2c(c1)C(=O)C(=O)c1ccccc1-2 | 0.175 | 0.0968 | 0.0236 | 0.0127 |
| CC(=O)Nc1ccccc1 [Acetanilide] | 0.896 | 1.08 | 0.878 | 1.14 |
| CCCc1nc(C(C)(C)O)c(C(=O)OCc2oc(=O)oc2C)n1Cc1ccc(-c2ccccc2-c2nnn[nH]2)cc1 [Olmesartan Medoxomil] | 0.907 | 0.929 | 1.1 | 1.02 |
| CC(C)(C)C#Cc1cc(N(C(=O)[C@H]2CC[C@H](C)CC2)[C@H]2CC[C@H](O)CC2)c(C(=O)O)s1 [VX-222 (VCH-222, Lomibuvir)] | 0.983 | 1.03 | 0.818 | 0.95 |
| NC(=O)c1cnc(N[C@@H]2CCCC[C@@H]2N)nc1Nc1cccc(-n2nccn2)c1 | 0.751 | 0.853 | 0.185 | 0.142 |
| Fc1ccc(CNc2ncnc3ccc(F)cc23)cc1 [Spautin-1] | 0.675 | 0.763 | 0.67 | 0.447 |
| NNC(=O)c1ccncc1 [Isoniazid] | 0.893 | 1.14 | 0.875 | 1.06 |
| O=C(/C=C/c1ccc2ccccc2n1)c1ccncc1 | 0.0494 | 0.0683 | 0.0258 | 0.0162 |
| O=C(NNc1ccccc1)c1ccncc1 | 0.723 | 0.931 | 0.801 | 0.659 |
| Cc1ccc(NC(=O)Nc2cc(C(F)(F)F)ccc2F)cc1Nc1ccc2c(c1)NC(=O)/C2=C\c1ccc[nH]1 | 0.873 | 0.905 | 0.918 | 0.825 |
| CCOC(=O)c1c(CSc2ccccc2)n(C)c2cc(Br)c(O)c(CN(C)C)c12 [Arbidol HCl] | 0.913 | 1.07 | 0.611 | 0.645 |
| CCOC(=O)[C@H](CCc1ccccc1)N[C@@H](C)C(=O)N1C(=O)N(C)C[C@H]1C(=O)O [Imidapril HCl] | 0.976 | 1.1 | 0.958 | 1.17 |
| CC(C)C[C@H](NC(=O)CNC(=O)c1cc(Cl)ccc1Cl)B1OC(=O)C(CC(=O)O)(CC(=O)O)O1 | 0.13 | 0.0935 | 0.0814 | 0.0756 |
| COc1cccc2c1C(=O)c1c(O)c3c(c(O)c1C2=O)C[C@@](O)(C(C)=O)C[C@@H]3O[C@H]1C[C@H](N)[C@H](O)[C@H](C)O1 [Daunorubicin HCl] | 0.392 | 0.254 | 0.0554 | 0.0241 |
| CC(=O)[C@]1(O)Cc2c(O)c3c(c(O)c2[C@@H](O[C@H]2C[C@H](N)[C@H](O)[C@H](C)O2)C1)C(=O)c1ccccc1C3=O [Idarubicin HCl] | 0.362 | 0.165 | 0.042 | 0.021 |
| COc1cccc2c1C(=O)c1c(O)c3c(c(O)c1C2=O)C[C@@](O)(C(=O)CO)C[C@@H]3O[C@H]1C[C@H](N)[C@H](O)[C@H](C)O1 [Doxorubicin (Adriamycin)] | 0.377 | 0.212 | 0.437 | 0.323 |
| Nc1cccc(S(=O)(=O)N2CCCN(S(=O)(=O)c3ccc4c(c3)OCCO4)CC2)c1 | 0.767 | 0.995 | 0.742 | 0.647 |

| Structure (SMILES) | fractional viability [1] | fractional viability [2] | fractional viability [3] | fractional viability [4] |
| --- | --- | --- | --- | --- |
| NCCCCCNCC12CC3CC(CC(C3)C1)C2 [IEM 1754 dihydrobroMide] | 0.967 | 0.972 | 0.91 | 0.898 |
| CC(=O)Oc1cc2c(s1)CCN(C(C(=O)C1CC1)c1ccccc1F)C2 (stereo not drawn) [Prasugrel] | 1.14 | 1.21 | 0.897 | 1.08 |
| C[C@@H]1COCCN1c1cc(C2([S@](C)(=N)=O)CC2)nc(-c2cc[nH]c3nccc2-3)n1 | 0.189 | 0.127 | 0.136 | 0.0834 |
| CCCCCCCCCCCCCCCCn1cc[n+](Cc2ccccc2)c1C | 0.134 | 0.104 | 0.0139 | 0.00629 |
| Cc1nn(C)c(COc2ccc(N3CCN(S(=O)(=O)N(C)C)CC3)cc2)c1-c1cccc2c(CCCOc3cccc4ccccc34)c(C(=O)O)n(CCN3CCOCC3)c12 | 0.762 | 0.94 | 0.644 | 0.518 |
| C[C@@H](Oc1cc(-c2cnn(C3CCNCC3)c2)cnc1N)c1c(Cl)ccc(F)c1Cl | 0.669 | 0.73 | 0.128 | 0.126 |
| CC[C@H]1[C@@H](O)[C@@H]2[C@H](CC[C@]3(C)[C@@H]([C@H](C)CCC(=O)O)CC[C@@H]23)[C@@]2(C)CC[C@@H](O)C[C@@H]12 [Obeticholic Acid] | 0.846 | 0.891 | 0.952 | 0.807 |
| CC(C)(C)C(=O)C(Oc1ccc(Cl)cc1)n1ccnc1 (stereo not drawn) [Climbazole] | 0.805 | 1.06 | 0.641 | 0.924 |
| CC(C)(C)c1cc(C(=O)C(C#N)=NNc2cccc(Cl)c2)no1 | 0.783 | 0.936 | 0.57 | 0.583 |
| CCc1ccc(OCc2ccccc2C(=O)Nc2ccc3nc(C)cc(N)c3c2)cc1 | 0.117 | 0.166 | 0.0139 | 0.00672 |
| COc1cc2c(cc1OC)CN(CCc1ccc(NC(=O)c3cc(OC)c(OC)cc3NC(=O)c3cnc4ccccc4c3)cc1)CC2 [Tariquidar] | 0.769 | 1.05 | 0.158 | 0.555 |
| CCCC(=O)Nc1cccc(NC(=O)c2ccccc2Br)c1 | 1.11 | 1.19 | 0.939 | 1.21 |
| Cn1c(=O)cc(N2CCC[C@@H](N)C2)n(Cc2ccccc2C#N)c1=O [Alogliptin] | 0.928 | 0.995 | 0.894 | 1.03 |
| Cc1ncc([N+](=O)[O-])n1CC(O)CCl (stereo not drawn) [Ornidazole] | 1.42 | 1.24 | 1.25 | 1.37 |
| NC(=O)N/N=C/c1ccc([N+](=O)[O-])o1 [Nitrofural] | 1.34 | 1.13 | 1.26 | 1.2 |
| CCOC(=O)c1ccc(N2NC(=O)C(=Cc3ccc([N+](=O)[O-])o3)C2=O)cc1 | 0.944 | 1.26 | 0.872 | 1.02 |
| O=C(N/N=C/c1ccc([N+](=O)[O-])o1)c1ccc(O)cc1 [Nifuroxazide] | 0.378 | 1.1 | 0.0463 | 0.0163 |
| CN(C)c1ccc(C(=C2C=CC(=[N+](C)C)C=C2)c2ccc(N(C)C)cc2)cc1 [Crystal Violet] | 0.133 | 0.121 | 0.0375 | 0.0133 |
| O=c1[nH]c(=O)n(C2CC(O)C(CO)O2)cc1Br (stereo not drawn) [Bromodeoxyuridine (BrdU)] | 0.823 | 0.962 | 0.859 | 0.64 |
